Many of the other results were omitted from the sample, so hits are more common in it than they were.
Dicer processing – inhibitors of Dicer pre-microRNA processing, primary screen, biochemical, cat-ELCCA, chemiluminescence; Endoribonuclease Dicer (Homo sapiens), Q9UPY3; cat-ELCCA pre-miR-21 Dicer processing; stronger effect = higher value; z-score at 25 µM; actives 6% (n = 47,000); in the data active means z-score above about 3, passing the limit was not always enough;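 further: plate controls were vehicle for no effect and no enzyme for full effect; higher signal means more uncleaved substrate so more Dicer inhibition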
* marks the source's active call; other numbers are inactive results.

SMILES	Dicer processing
Cc1ccc(C2C3=C(Nc4c2c(=O)[nH]c(=O)n4C)c2ccccc2C3=O)cc1Cl (configuration not stated)	0.65
COc1cc(OC)cc(-c2nc(-c3cccc(C)c3)no2)c1	-0.47
Cc1ccc(C)n1CCN1CCN(C(=O)CSc2nc3ccccc3nc2N2CCOCC2)CC1	3*
Nc1ccc(Sc2nc3ccccc3s2)cc1	5.2*
COc1ccc(C2C3=C(CC(C)(C)CC3=O)Nc3c2ccc2ccccc32)cc1OC (configuration not stated)	-0.42
COc1ccc(OC)c(C2SCCN2S(=O)(=O)c2ccccc2)c1 (configuration not stated)	2.2
COc1ccc2c(c1)c(C(=O)CN(C)C)c(C)n2C	4.7*
COc1ccc(-c2noc(CSc3nc4ccccc4[nH]3)n2)c(OC)c1	1.4
COc1ccc(C(CC(=O)O)c2ccc(OC)c(OC)c2)cc1OC	1.3
Fc1ccc(Oc2cc(C(F)(F)F)nc3c(Br)cccc23)cc1	-0.19
N#Cc1ccc(-c2cn3cccnc3n2)cc1	-3
CCOc1cc(C2C(C(=O)OCCSCC)=C(C)NC3=C2C(=O)CCC3)ccc1O (configuration not stated)	0.05
Cc1onc(-c2c(Cl)cccc2Cl)c1NC(=O)OCCOc1ccc(Cl)cc1Cl	-0.91
COc1c(Cl)cc(Cl)c(OC)c1C(=O)NC(=O)Nc1c(Cl)cc(Cl)cc1Cl	3.2*
O=C(COC(=O)c1cc2ccccc2cc1OC(=O)c1ccc(Cl)cc1)c1ccc(Cl)cc1	1
COc1ccccc1C1C2=C(CCCC2=O)Nc2nnnn21 (configuration not stated)	1.6
S=C(Nc1ccccc1Cl)N1CCCc2ccccc21	3.8*
CCOC(=O)c1ccc2nc(C)c(C)nc2c1	4.8*
C=CCN1C(=O)C2(/C(=C(/O)c3ccc(F)cc3)C(=O)C(=O)N2CCN2CCOCC2)c2ccccc21 (configuration not stated)	4.5*
O=C1CCCC/C1=C\Nc1ccccc1	4.3*
N#CC(C#N)C(CC(=O)c1ccccc1)c1ccccc1 (configuration not stated)	4.2*
Cc1[nH]c2ccccc2c1C1(O)C(=O)N(CCCc2ccccc2)c2ccccc21 (configuration not stated)	1.9
O=C1NC(=S)/C(=C/c2ccccc2O)S1	-1.5
O=C1/C(=C/c2ccsc2)CC/C1=C\c1cccs1	-1.6
COc1ccc2[nH]c(C(=O)N(C)c3ccccc3Cl)cc2c1	-1.8
SMILES	Dicer processing
Cc1cc2oc(=O)sc2cc1NS(=O)(=O)c1cccc2cccnc12	-3.6
CSC(N)=Nc1ccccc1	1.6
COC(=O)C(Cc1ccc(F)cc1)(Cc1ccc(F)cc1)C(C)=O	-0.71
CCCS(=O)(=O)C/C(N)=N/OC(=O)c1ccc(Cl)cc1	-0.54
CC(C)(C)c1ccc(OS(=O)(=O)c2ccc(Cl)cc2Cl)cc1	-0.98
CCN(CC)c1ncc2c(=S)[nH]c(=S)[nH]c2n1	-0.96
CSC1=C(C#N)C(c2ccc(C)cc2)CC(=O)N1 (configuration not stated)	-0.35
O=C1c2ccccc2-c2nc3cc(C(F)(F)F)ccc3nc21	-1.7
Cc1cc(C)cc(Oc2c(C(F)(F)F)oc3cc(O)ccc3c2=O)c1	0.79
CC(C)(C)OC(=O)N1CCCN(S(=O)(=O)c2ccc(N3C(=O)CC4(CCCC4)C3=O)c(Cl)c2)CC1	-1.3
Fc1ccc(-c2nc3ncccc3o2)cc1	3.3*
C=CCOC(=O)C1=C(C)NC2=C(C(=O)CCC2)C1c1cc(OC)c(OC)cc1Br (configuration not stated)	0.89
CCOC(=O)c1cnc2cc(-c3ccc(C(C)(C)C)cc3)[nH]n2c1=O	1.5
Cc1cc(C)c(S(=O)(=O)Nc2ccc(O)cc2)c(C)c1	1.4
O=c1[nH]c2c(sc3nnc(-c4ccccc4)c(-c4ccccc4)c32)c(=O)n1-c1ccc(Cl)cc1	1.4
Cc1onc(-c2c(Cl)cccc2Cl)c1NC(=O)NNC(=S)NC(C)(C)C	-0.71
Cc1cc(C)c(S(=O)(=O)N(C(=O)c2ccncc2)c2ccc3oc(=O)sc3c2)cc1C	5*
C=CCn1c(SCC(N)=O)nc2c(c1=O)C1(CCCCC1)Cc1ccccc1-2	0.59
FC(F)(F)c1ccnc(NCCNC(=S)NCCc2ccccc2)n1	2.2
C#Cc1cccc(NCN2C(=O)c3ccccc3C2=O)c1	3.1*
CSc1nc(N)nc(-c2cnccn2)n1	1.4
c1ccc2oc(NC3=NCN(Cc4ccc5c(c4)OCO5)CN3)nc2c1	2.3
Cc1ccnc(NC(c2cccc(F)c2)c2ccc3cccnc3c2O)c1 (configuration not stated)	11*
COc1ccccc1C(=O)NNc1ncccc1C(F)(F)F	2
CC1CN(S(=O)(=O)c2cccc(-c3cn4ccccc4n3)c2)CC(C)O1 (configuration not stated)	-0.73
SMILES	Dicer processing
Oc1ccccc1Nc1nc(NCc2ccco2)c2ccccc2n1	3.1*
O=c1[nH]c2sc(-c3ccccc3)cc2c(=O)n1-c1ccccc1	2.1
CCOC(=O)c1cnc(SCc2c(C)cc(C)cc2C)nc1C(F)(F)F	0.24
O=C1c2cccc3c(N4CCOCC4)ccc(c23)C(=O)N1c1cc(Cl)ccc1O	8.3*
COC(=O)c1c(C)nc(C)c2c(=O)oc3ccccc3c12	0.08
C#Cc1cccc(NC(=O)CC(C)S(=O)(=O)c2ccc(Cl)cc2)c1 (configuration not stated)	0.37
COc1ccccc1OCc1nc2c3c4c(sc3ncn2n1)CCCCC4	-0.5
CCOC(=O)c1c(C)oc2ccc(OC(=O)N3CCOCC3)cc12	1.5
C=C(C)CSc1nnc2[nH]c(=O)cc(N)n12	2.9
FC(F)(F)c1cccc(CSc2n[nH]c(=S)s2)c1	1.7
CCOC(=O)c1sc(=S)n(-c2ccc(Cl)cc2)c1C	0.39
O=c1cc(O)c2c(=O)n(-c3ccccc3)c(-c3ccccc3)cc2o1	0.34
CCN(CC)CCSc1nc(O)c(C(C)C)c(=O)[nH]1	4.2*
O=c1sc(-c2ccccc2)ncc1-c1ccccc1	-0.08
CCCCCCSc1nnc2[nH]c(=O)cc(N)n12	3.8*
OCC1(CO)CSC(=NCc2ccc(F)cc2)N1	1.2
O=C(NNS(=O)(=O)c1cc(C(F)(F)F)cc(C(F)(F)F)c1)c1sccc1-n1cccc1	0.59
Cc1ccc(-c2nc(/N=C/N(C)C)sc2C)cc1Cl	-0.43
Cc1cc(NC(=O)COCC(=O)O)n(C)n1	1.1
CCCc1nn(C)c(C(N)=O)c1[N+](=O)[O-]	5.5*
O=S(=O)(c1cccc(C(F)(F)F)c1)n1cccc1	-0.07
CN(n1cnc2ccsc2c1=O)S(=O)(=O)c1ccc(Cl)cc1	0.02
NC(N)=NC(N)=Nc1ccc(F)cc1F	-0.23
O=C1CC(c2cccc(Cl)c2)Cc2nc(N3CCN(Cc4ccc5c(c4)OCO5)CC3)ncc21 (configuration not stated)	0.07
CC1(C)CC(=O)C2=C(C1)Nc1ncnn1C2c1ccccc1 (configuration not stated)	1.9
SMILES	Dicer processing
CSc1nc(NCc2ccccc2)c2c3c(sc2n1)CC(C)CC3 (configuration not stated)	1.9
CCOC(=O)c1ccc2c3c(onc13)-c1ccccc1C2=O	-1.1
CCCCCCSc1n[nH]c(=S)s1	-0.86
COc1ccccc1-n1cnc2cc(NCc3ccncc3)ccc21	5.3*
COCCN1C(=O)c2oc3cc(C)c(C)cc3c(=O)c2C1c1ccc(F)cc1 (configuration not stated)	0.53
CN(CCc1ccccn1)Cc1ccc(F)cc1	-0.8

Screening data as filed in PubChem BioAssay.
